Screening results from PubChem.
Shown are actives, neighbours in structure and some others; about 27% of the full set was active somewhere.
CYP2C9 inhib = blocks human cytochrome P450 2C9; P11712; CYP2C9 Supersomes, luciferin-H conversion, luminescence; inhibition, % at 5 µM; 96,000 tested, 20% active;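 active = blocking of liver enzyme CYP2C9 beyond about 50% at 5 µM, limit read from the data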
CYP2C9 act = CYP2C9 (human) activation | P11712 | 96,000 tested, 1.4% active | recombinant CYP2C9, luciferin-H conversion, luminescence; hits give high values; factor 1 = untreated enzyme, 0 = blocked | activation factor at 5 µM;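 active = activation factor of 2 or more for CYP2C9 at a 5 µM dose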
CYP2C19 inh = human CYP2C19 inhibition; P33261; CYP2C19 Supersomes, luciferin-H EGE luminescence, 30 min; inhibition, % at 5 µM; 96,000 tested, 21% active; AID 778;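 active = CYP2C19 inhibition above a set limit at 5 µM in the primary screen, cut at about 50% in these data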
Target sequence (P33261 whole entry, looked up): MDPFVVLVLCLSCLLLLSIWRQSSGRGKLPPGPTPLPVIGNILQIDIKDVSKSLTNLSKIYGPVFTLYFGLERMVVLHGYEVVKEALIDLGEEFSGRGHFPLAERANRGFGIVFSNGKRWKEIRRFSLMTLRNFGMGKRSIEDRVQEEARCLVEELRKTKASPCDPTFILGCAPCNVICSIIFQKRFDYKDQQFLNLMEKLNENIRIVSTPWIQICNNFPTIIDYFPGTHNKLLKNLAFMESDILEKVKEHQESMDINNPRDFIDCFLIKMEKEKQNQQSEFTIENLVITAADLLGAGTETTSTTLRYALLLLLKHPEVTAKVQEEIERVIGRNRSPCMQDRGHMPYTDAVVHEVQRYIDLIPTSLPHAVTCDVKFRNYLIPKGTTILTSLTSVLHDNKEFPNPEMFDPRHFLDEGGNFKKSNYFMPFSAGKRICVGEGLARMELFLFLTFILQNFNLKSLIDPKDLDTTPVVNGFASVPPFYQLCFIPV
CYP2C19 act = activators of human cytochrome P450 2C19; recombinant CYP2C19, luciferin-H EGE luminescence; hits give high values; 0 = fully inhibited enzyme, 1 = untreated enzyme; AID 1025; activation factor at 5 µM; 96,000 tested, under 10 active;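 active = activation factor of at least 2 at 5 µM in the primary screen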
EphB4 antag = blocks human EphB4 binding to ephrin-B2; P54760; 97,000 tested, 0.15% active; EphB4 LBD / TNYL-RAW-Alexa532 peptide, fluorescence polarization; inhibition, % at 7 µM; AID 720;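 active = inhibition above the screen-wide mean inhibition plus 3 SD, cut at about 15% in these data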
Each line names hits and unclear results; the compound was inactive in the other large screens.

CCN1CCN(Cc2cc(Br)ccc2O)CC1	none
CCOC(=O)c1c(-n2c(C)cc(/C=C3\C(=O)NC(=O)N(C)C3=O)c2C)sc2c1CCCC2	CYP2C9 inhib 71
O=C1NC(=O)C(CCc2ccncc2)(c2ccccc2)C(=O)N1	CYP2C9 inhib 93, CYP2C19 inh 55
CCOC(=O)C(O)(c1ccc(NC(=O)NC2CCCCC2)cc1)C(F)(F)F (configuration not stated)	CYP2C9 inhib 59.4, CYP2C19 inh 80.4
O=C1CC(N2CC=C(c3ccccc3)CC2)C(=O)N1c1ccc(F)cc1 (configuration not stated)	CYP2C9 inhib 61.8 (no result: EphB4 antag)
CN(C)C(=O)Oc1ccc2ccccc2c1Cl	none
O=C1C(=O)c2ccccc2-c2ccccc21	CYP2C9 inhib 93.3, CYP2C19 inh 98.1
Nc1c(C(=O)OCC2CCCO2)c2nc3ccccc3nc2n1Cc1cccs1 (configuration not stated)	CYP2C9 inhib 57.4
CC12CN3C(O)C(C)(C1)CC(C)(C2)C3O (configuration not stated)	none
O=C(c1sc2ccccc2c1Cl)N1CCC2(CC1)OCCO2	CYP2C19 inh 82
Cc1cccc(CN(C)C)c1OC(=O)N(C)C	none
O=C(Cn1ncc2c3ccccc3n(Cc3ccc(F)cc3)c2c1=O)N1CCC2(CC1)OCCO2	none (no result: CYP2C9 inhib, CYP2C9 act, CYP2C19 inh, CYP2C19 act)
CCOC(=O)C1=C(N)Oc2c(c(=O)oc3ccccc23)C12C(=O)N(C)c1ccccc12 (configuration not stated)	none
O=P1(Nc2ccc(F)cc2)COc2ccccc2OC1	CYP2C19 inh 63.8
COc1ccc2c(c1)c(C(=O)O)c(C)n2CC(C)C	CYP2C19 inh 85
O=P(O)(O)C12CC3CC(CC(C3)C1)C2	CYP2C9 inhib 62
CCN1CCN(Cc2cc(Br)cc(Br)c2O)CC1	CYP2C19 inh 60
CC(C)NS(=O)(=O)c1ccc(OCC(=O)N2CCN(Cc3ccc4c(c3)OCO4)CC2)c(Cl)c1	CYP2C19 inh 71
COc1ccc(C2NCc3ccc4c(c3-n3cccc32)OCO4)cc1O (configuration not stated)	CYP2C19 inh 68
CCCCN1C(=O)NC(=O)C2(Cc3c(nc4c(C)cccn4c3=O)N3CCc4ccccc4C32)C1=O (configuration not stated)	CYP2C9 inhib 88.8, CYP2C19 inh 76.9
CN(C)c1ccc(C(=O)c2ccc(N(C)C)cc2)cc1	CYP2C9 act 2.2, CYP2C19 inh 66.3
Cc1nc2cc(C(F)(F)F)ccc2n1C1CCN(Cc2nnnn2Cc2ccc3c(c2)OCO3)CC1	CYP2C9 inhib 92.3, CYP2C19 inh 57.2
CCn1c(=O)cc(SCC(=O)N2CCC3(CC2)OCCO3)c2ccccc21	CYP2C9 act 2.2
COC(=O)CC1NC2CCCCC2NC1=O (configuration not stated)	none
O=c1[nH]c(=O)n(C2CCCCC2)c(O)c1C=NCCCn1ccnc1	CYP2C9 inhib 50, CYP2C19 inh 61 (no result: EphB4 antag)
CCC(=Nc1ccc(OC)cc1OC)c1c(O)n(C2CCCCC2)c(=O)[nH]c1=O	none
OCCN(CC#CC(O)(c1ccccc1)C1CCCC1)CCO (configuration not stated)	none
Cc1nc2cc(C(F)(F)F)ccc2n1C1CCN(Cc2nnnn2Cc2cccs2)CC1	CYP2C9 inhib 78.9 (no result: EphB4 antag)
Cc1nc2ccccc2n1C1CCN(Cc2nnnn2CCc2ccccc2)CC1	none
O=C(Nc1ccc(Br)cc1)c1nn(C23CC4CC(CC(C4)C2)C3)cc1Br	none
Cc1cc([P+](=O)O)c(C)n1-c1ccc(Br)cc1	none
O=C1CC(N2CCC(n3c(=O)[nH]c4ccccc43)CC2)C(=O)N1c1ccc(F)cc1 (configuration not stated)	none
CCN1CCN(C(=O)COc2ccc(S(=O)(=O)NC(C)C)cc2)CC1	none (no result: CYP2C9 inhib, CYP2C9 act, CYP2C19 inh, CYP2C19 act)
c1ccc(CNCCc2ccc3c(c2)OCO3)nc1	none (no result: CYP2C9 inhib, CYP2C9 act, CYP2C19 inh, CYP2C19 act)
CCOC(C(=O)OCC(O)CN(CC)CC)(c1ccccc1)c1ccccc1 (configuration not stated)	none
COC(=O)c1c(N)n(Cc2ccc(OC)cc2)c2nc3ccccc3nc12	CYP2C9 inhib 71.1, CYP2C19 inh 75.0 (no result: EphB4 antag)
CCOP(=O)(CN(CC)CCNP(=O)(OCC)OCC)OCC	none
COc1ccc(S(=O)(=O)NC(CC(=O)N2CCC3(CC2)OCCO3)C(C)C)cc1 (configuration not stated)	none
COc1cc(OC)cc(-n2nc(C(=O)N3CCC4(CC3)OCCO4)c3ccccc3c2=O)c1	none (no result: EphB4 antag)
CCOC(=O)C(O)(c1ccc(N(C)C(=O)COc2ccccc2)cc1)C(F)(F)F (configuration not stated)	none (no result: CYP2C9 inhib, CYP2C9 act, CYP2C19 inh, CYP2C19 act)
CNP1(NC)=NC(C(F)(F)F)=NC(C(F)(F)F)=N1	none
Nc1ccc(S(=O)(=O)N2CCCCC2c2cccnc2)cc1 (configuration not stated)	none
COc1ccc(CCC(=O)N2CCC3(CC2)OCCO3)cc1	CYP2C19 inh 75.4
COc1ccccc1N1CCN(Cc2ccc(Br)s2)CC1	CYP2C9 inhib 78, CYP2C19 inh 94 (no result: EphB4 antag)
CCCCN1CCC(O)(c2ccccc2)C(C(=O)c2ccccc2)C1 (configuration not stated)	none (no result: CYP2C9 inhib, CYP2C9 act, CYP2C19 inh, CYP2C19 act)
COC(=O)CC1(CC(=O)OC)C(=O)NC(=O)NC1=O	none
O=C(c1ccco1)c1cn(Cc2ccc(Cl)cc2)c2ccccc12	CYP2C9 inhib 93.6, CYP2C19 inh 83.5
COc1cccc(Oc2c(C)oc3cc(OC(=O)N(C)C)ccc3c2=O)c1	CYP2C19 inh 85
COc1cccc(OCC(=O)N2CCN(C)CC2)c1	CYP2C19 inh 54.4 (no result: EphB4 antag)
CC(C)CCNC(=O)c1c(N)n(Cc2ccc3c(c2)OCO3)c2nc3ccccc3nc12	none
Cc1cc(S(=O)(=O)NCC(C)C)ccc1OCC(=O)N1CCN(Cc2ccccc2)CC1	CYP2C9 inhib 66, CYP2C19 inh 50
CCN(CC)CCOC(=O)c1ccc(N=Cc2c(O)[nH]c(=O)[nH]c2=O)cc1	none
Cc1ccc2nc(-c3ccncc3)cc(C(=O)N3CCC4(CC3)OCCO4)c2c1	CYP2C9 inhib 51
COc1ccc(N2C(=O)CC(=O)NC2=O)cc1	none
COC(=O)c1ccccc1OP1(=O)COc2ccccc2OC1	none
CCCCCCn1c(O)c(C(C)=NC)c(=O)[nH]c1=O	CYP2C9 inhib 61.1, CYP2C19 inh 82.6
COc1cc(Br)cc(CN2CCN(C)CC2)c1O	none
COCCOC(=O)c1c(N)n(Cc2ccc(OC)cc2)c2nc3ccccc3nc12	CYP2C9 inhib 83.4, CYP2C19 inh 64.0 (no result: EphB4 antag)
CCCCn1c(O)c(C(C)=Nc2ccc(OCC)cc2)c(=O)[nH]c1=O	none
Fc1ccc2c(c1)nnn2C1CCN(Cc2nnnn2CCc2ccccc2)CC1	CYP2C9 inhib 95, CYP2C19 inh 78
CCOP(=O)(OCC)C(NC(=O)c1ccc(Cl)cc1)=C(Cl)Cl	CYP2C19 inh 64
COc1cc(CN2CCN(c3cc(C)ccc3C)CC2)ccc1O	CYP2C19 inh 56
CCCCN1C(=O)NC(=O)C2(Cc3c(nc4ccccn4c3=O)N3CCc4ccccc4C32)C1=O (configuration not stated)	none
c1ccc2c(c1)CNc1ccccc1O2	none
Fc1ccc2c(c1)nnn2C1CCN(Cc2ccccc2)CC1	none
CN1CCN(c2c[nH]c(=O)[nH]c2=O)CC1	none (no result: CYP2C9 inhib, CYP2C9 act, CYP2C19 inh, CYP2C19 act)
O=C1NC(=O)C(CCc2ccccn2)(Cc2ccc3c(c2)OCO3)C(=O)N1CCc1ccccc1 (configuration not stated)	CYP2C19 inh 55
CCc1c(C)nc(N)nc1N1N=C1SCC#N	none
CCOC(=O)c1c(N)n(CCCOC(=O)c2ccco2)c2nc3ccccc3nc12	CYP2C9 inhib 86.5, CYP2C19 inh 66.1
